# Screening results from PubChem.
# MazF activator – activators of E. coli MazEF toxin-antitoxin RNase, primary screen, biochemical, fluorescence, uHTS. activation, % at 20 µM. actives 0.32% (n = 350,000). Endoribonuclease toxin MazF (Escherichia coli (strain K12)), P0AE70. FAM/BHQ RNA-DNA oligo cleavage fluorescence, 5 h. AID 504720, 2011; in the data active = activation above about 50%
# Target sequence (P0AE70 whole entry, looked up): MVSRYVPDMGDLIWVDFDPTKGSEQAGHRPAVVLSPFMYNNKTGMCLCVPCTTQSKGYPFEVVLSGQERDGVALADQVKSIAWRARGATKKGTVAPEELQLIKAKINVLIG
# PfHsp40 rescue – rescue of yeast from PfHsp40 toxicity, primary screen, S. cerevisiae, ATP luminescence | growth rescue, % at 12.5 µM | actives 0.68% (n = 340,000) | S. cerevisiae expressing PfHsp40, growth rescue | AID 504582, 2011; in the data active = growth rescue above about 28%, passing the limit was not always enough; inconclusive = no clear call, values can overlap the other calls;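 note: yeast W303a lacking pdr1 and pdr3 grown in galactose medium; growth measured after three days at 30 °C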
# BJeLR lethal – MLPCN primary cell-based screen for lethality selective to Ras in HRASV12 cells. BJeLR (HRASV12) viability, CellTiter-Glo ATP luminescence, 48 h. inhibition, % (test concentration not listed). actives 0.17% (n = 300,000). AID 1554, 2009; in the data active = inhibition above about 50%; inconclusive = no clear call, values can overlap the other calls
# SARS 3CLpro inh – SARS-CoV 3CLpro protease inhibitors, primary screen, biochemical, quenched FRET | Replicase polyprotein 1ab (Severe acute respiratory syndrome coronavirus), P0C6X7 | recombinant SARS-CoV 3CLpro, quenched FRET peptide cleavage | inhibition, % at 6 µM | actives 0.14% (n = 290,000); in the data active = inhibition above about 12%
# VHR inh abs – VHR1 phosphatase inhibitors, primary screen, biochemical, absorbance, uHTS; inhibition, % at 13.3 µM; recombinant VHR phosphatase, pNPP absorbance; Dual specificity protein phosphatase 3 (Homo sapiens), P51452; actives 0.52% (n = 290,000); AID 1654, 2009; in the data active = inhibition above about 50%
# Target sequence (P51452 whole entry, looked up): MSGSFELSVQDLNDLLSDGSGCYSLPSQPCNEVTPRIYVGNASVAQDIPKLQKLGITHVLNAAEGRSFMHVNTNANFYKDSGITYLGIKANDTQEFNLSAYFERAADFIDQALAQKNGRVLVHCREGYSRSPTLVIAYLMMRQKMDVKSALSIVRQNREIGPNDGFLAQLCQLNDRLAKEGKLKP
# Vc quorum ag – inducers of Vibrio cholerae quorum light production without autoinducers, primary screen, BH1578 luxS cqsA deficient, single point; V. cholerae BH1578 lux reporter, luminescence, 6 h; activation, % at 18.7 µM; actives 0.16% (n = 350,000); AID 588436, 2011; in the data active = activation mostly above about 9.7%, no sharp cut-off; inconclusive = no clear call, values can overlap the other calls; inactive = mostly below about 3.7%
# Active calls of the source: *; i = inactive; ? = inconclusive; . = not tested or not shown. Only some compounds are listed: those with a hit (about 1.7% of all), similar ones and a draw of the others.
SMILES,MazF activator,PfHsp40 rescue,BJeLR lethal,SARS 3CLpro inh,VHR inh abs,Vc quorum ag
Cc1cc(C)c(C(=O)CC(=O)c2cccnc2)c(C)c1,-1,286*,.,.,.,i
CCCCCCCCN1[C@@H](CC(=O)OCC)c2ccc(C(F)(F)F)cc2S1(=O)=O,3,38*,-10,.,.,i
O=C(CSCc1ccccc1)N1CCN(S(=O)(=O)c2cccc(F)c2)CC1,0,0,2,.,.,i
O=C(/C=C/c1cccc(C(F)(F)F)c1)NNC(=O)c1ccncc1,3,5,.,.,.,-2
O=C(N=NC(=O)c1ccc2c(O)n(CC3CCCO3)c(O)c2c1)c1cccnc1 (configuration not stated),6,-2,-13,1,32,-1
O=C(CNC(=O)c1ccc(S(=O)(=O)N2CCCC2)cc1)N/N=C/c1ccc(Cl)cc1Cl,74*,-2,-1,1,6,0
S=C1NC[C@H](c2ccccc2)N1CCCCC1CCCCC1,3,330*,8,.,-5,0
O=C(Nc1cccnc1)c1cccc(S(=O)(=O)Nc2cccc(Cl)c2)c1,2,1,.,.,.,-1
C[C@@H]1CN([C@@H](C)CO)C(=O)CCCn2nncc2CO[C@@H]1CN(C)S(=O)(=O)c1ccc(F)cc1,7,.,.,.,.,-1
CCc1ccc(C2=NN(C(=O)OC)C(O)(C(F)(F)F)C2)cc1 (configuration not stated),-2,1,12,2,52*,-2
CC(C(=O)OCC(=O)Nc1ccccc1OC(F)F)N1C(=O)C2CC=CCC2C1=O (configuration not stated),2,.,.,.,.,i
Cc1ccc(-n2ncc3c2CCCC3NC(=O)CCn2ccnc2C)cc1C (configuration not stated),0,-1,-8,-5,14,-1
CCOc1ccc(NS(=O)(=O)c2cnc(Cl)c(Cl)c2)cc1,4,88*,-12,0,-5,4
O=C(O)c1cccc2c1-c1ccc(Cl)cc1C2,3,44*,.,.,.,i
CN(C)c1ccc(/C=C/c2ccc3ccccc3n2)cc1,-119,-2,71*,1,8,-1
Cc1c(C(=O)Oc2cc(N)n(S(C)(=O)=O)n2)cccc1[N+](=O)[O-],74*,0,1,1,22,1
O=c1[nH]c(=O)n([C@H]2C[C@H](O)[C@@H](CO)O2)cc1Br,3,-1,.,.,.,0
O=c1nc(-c2ccccc2)c2cc(Br)ccc2[nH]1,11,4,3,2,-8,i
COc1ccc(OC)c(S(=O)(=O)N(C)CC(=O)N2CCc3ccccc3C2)c1,3,0,7,-4,5,-5
COc1ccccc1N(CC(=O)NCc1ccccc1)S(=O)(=O)c1cccs1,9,.,.,.,.,0
COC(=O)c1ccc2c(c1O)C(=O)c1ccccc1C2=O,5,342*,-3,-1,9,0
COc1cc(S(=O)(=O)NC2CCCCC2C)ccc1F (configuration not stated),0,98*,3,3,2,i
O=C(NCCNC(=O)c1ccco1)c1ccc(Cl)c(Cl)c1,3,-1,0,5,-20,0
CCCNC(=O)Nc1cc(C)on1,4,0,0,2,10,0
CC1=C(C(=O)Nc2ccccc2)C(c2ccc(O)cc2)N2C(=O)CSC2=N1 (configuration not stated),8,1,-4,-2,15,23*
SMILES,MazF activator,PfHsp40 rescue,BJeLR lethal,SARS 3CLpro inh,VHR inh abs,Vc quorum ag
Cc1onc(C(=O)N2CCN(C(c3ccccc3)c3ccccc3)CC2)c1[N+](=O)[O-],3,1,75*,-1,15,0
O=C(O)c1[nH]c2ccccc2c1NS(=O)(=O)c1ccc(F)cc1,4,-1,2,3,11,i
CSc1nnc(N2C(=O)C(O)=C(C(=O)c3ccc(C)o3)C2c2ccc(C)cc2)s1 (configuration not stated),254*,-1,1,2,10,-1
CCC(CO)(CO)N(CC(=O)Nc1ccc(OC)cc1)CC(=O)Nc1ccc(OC)cc1,5,-1,6,-6,61,-1
O=C1CCCN1CCCNc1nc2c(S(=O)(=O)c3ccccc3)nnn2c2ccc(Cl)cc12,6,0,12,0,4,-7
C[C@H]1O[C@H]1P(=O)(O)O,8,0,-12,1,1,29*
Cc1cc(C)c(S(=O)(=O)Cc2ccccc2)c(OC(C)C)n1,6,-1,-2,-1,-10,0
CC(=O)/C(N=Nc1cccc(C(F)(F)F)c1)=C(\C)O,1,1,6,-2,11,0
CC1=NN(c2ccc(C)cc2C)C(=O)C1C(c1ccccc1O)C1C(=O)N(c2ccc(C)cc2C)N=C1C (configuration not stated),-5,0,5,-1,3,0
C=CCn1c(=N)c(S(=O)(=O)c2ccc(C)c(C)c2)cc2c(=O)n3ccccc3nc21,183*,-1,-3,0,2,-12
O=S(=O)(c1ccc(Cl)cc1)N1CCN(Cc2ccc(O)c3ncccc23)CC1,-7,102*,-1,0,1,-1
C=CCn1cccc(C(=O)Nc2ccc(N(C)C)cc2)c1=O,-18,0,-7,1,56*,i
Cc1nn(-c2ccccc2)c(Cl)c1C(=O)OCC(=O)NCCc1ccc(S(N)(=O)=O)cc1,5,.,.,.,.,-1
c1ccc(-c2c(-c3ccccc3)n(Cc3ccco3)c3ncnc(NCCCn4ccnc4)c23)cc1,2,148*,-7,0,11,-1
CCCCCc1ccc(-c2ccc(/C=C/C(=O)O)cc2)nc1,-1,0,-4,-6,8,0
CC(C)Oc1cc(F)ccc1-c1cc(C(=O)NCCCn2ccnc2)[nH]n1,.,.,.,.,.,0
Cc1sc2ncn(CC(=O)NCCN3CCOCC3)c(=O)c2c1S(=O)(=O)N1CCC(C)CC1,3,-2,-1,-3,2,i
O=C(/C=C\Nc1ccc2c(c1)OCO2)c1ccc(Cl)s1,86*,1,-6,1,26,-2
O=C(Sc1cccc2cccnc12)c1ccccc1Br,.,119*,97*,7,36,0
OCCN1CCN(CC(O)COCC2COc3ccccc3O2)CC1 (configuration not stated),-26,0,5,3,24,i
CC(NC(=O)CCNC(=O)N1CCn2c1nc1ccccc12)c1ccccc1 (configuration not stated),8,0,5,-1,25,0
CC(C)C[C@H]1CN=C(Nc2ccccc2)N1CCCC1CCCC1,0,-1,5,-2,55*,0
Cc1ccc(NC(=O)CC2(CC(=O)O)CCCC2)cc1,7,-1,0,3,57*,0
COc1cccc(/C=C/c2ccc3cccc(O)c3n2)c1,-2,35*,24,0,10,0
